Source: PubChem BioAssay AID1159580 (chemical genetic matrix, 2015)
Out of some 5,500 compounds screened, about 2,000 (36%) were called active. Inconclusive results (about 18%) are left out. Cut-off read from the data, not from the text of the source: active = normalized growth mostly below about 0.91 (no sharp cut-off); inconclusive = no clear call, values can overlap the other calls; inactive = mostly above about 0.92. Some of the results follow.

Test: chemical genetic growth profiling, strain panel (AID 1159580);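 note: tested at 20 µM; growth read once vehicle control cultures reached saturation at 30 °C; 1 = growth at the plate median or of vehicle wells; lower values mean less growth of the strain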
Details: S. cerevisiae deletion strains, growth OD
[1] = locus YAR019C, strain CDC15, hits give low values
[2] = locus YBL105C, strain PKC1, hits give low values
[3] = locus YBR135W, strain CKS1, hits give low values
[4] = locus YBR136W, strain MEC1, hits give low values
[5] = locus YBR160W, strain CDC28, hits give low values
[6] = locus YDL017W, strain CDC7, hits give low values
[7] = locus YDL028C, strain MPS1, hits give low values
[8] = locus YDL101C, strain DUN1, hits give low values
[9] = locus YDL108W, strain KIN28, hits give low values
[10] = locus YDL132W, strain cdc53, hits give low values
[11] = locus YDL214C, strain PRR2, hits give low values
[12] = locus YDR052C, strain DBF4, hits give low values
[13] = locus YDR054C, strain cdc34, hits give low values
[14] = locus YDR226W, strain ADK1, hits give low values
[15] = locus YDR477W, strain SNF1, hits give low values
[16] = locus YER123W, strain YCK3, hits give low values
[17] = locus YER133W, strain GLC7, hits give low values
[18] = locus YFL009W, strain cdc4, hits give low values
[19] = locus YFL029C, strain CAK1, hits give low values
[20] = locus YFR003C, strain YPI1, hits give low values
[21] = locus YFR019W, strain FAB1, hits give low values
[22] = locus YFR028C, strain CDC14, hits give low values
[23] = locus YGR040W, strain KSS1, hits give low values
[24] = locus YGR052W, strain FMP48, hits give low values
[25] = locus YGR092W, strain DBF2, hits give low values
[26] = locus YHR030C, strain SLT2, hits give low values
[27] = locus YHR079C, strain IRE1, hits give low values
[28] = locus YHR082C, strain KSP1, hits give low values
[29] = locus YHR205W, strain SCH9, hits give low values
[30] = locus YIL147C, strain SLN1, hits give low values
[31] = locus YJL095W, strain BCK1, hits give low values
[32] = locus YJL128C, strain PBS2, hits give low values
[33] = locus YJL157C, strain FAR1, hits give low values
[34] = locus YJR016C, strain ILV3, hits give low values
[35] = locus YJR066W, strain TOR1 (second series), hits give low values
[36] = locus YJR066W, strain TOR1, hits give low values
[37] = locus YKL048C, strain ELM1, hits give low values
[38] = locus YKL067W, strain YNK1, hits give low values
[39] = locus YKL101W, strain HSL1, hits give low values
[40] = locus YKL193C, strain SDS22, hits give low values
[41] = locus YKL203C, strain TOR2, hits give low values
[42] = locus YLR113W, strain HOG1, hits give low values
[43] = locus YLR133W, strain CKI1, hits give low values
[44] = locus YLR403W, strain SFP1, hits give low values
[45] = locus YML070W, strain DAK1, hits give low values
[46] = locus YMR001C, strain CDC5, hits give low values
[47] = locus YMR205C, strain PFK2 (second series), hits give low values
[48] = locus YMR277W, strain FCP1, hits give low values
[49] = locus YNL006W, strain LST8, hits give low values
[50] = locus YNL020C, strain ARK1, hits give low values
[51] = locus YNL161W, strain CBK1, hits give low values
[52] = locus YNL183C, strain NPR1, hits give low values
[53] = locus YNL207W, strain RIO2, hits give low values
[54] = locus YNL222W, strain SSU72, hits give low values
[55] = locus YNL307C, strain MCK1 (second series), hits give low values
[56] = locus YOL078W, strain AVO1, hits give low values
[57] = locus YOL136C, strain PFK27, hits give low values
[58] = locus YOR061W, strain CKA2, hits give low values
[59] = locus YOR119C, strain RIO1, hits give low values
[60] = locus YOR231W, strain MKK1, hits give low values
[61] = locus YOR329C, strain SCD5, hits give low values
[62] = locus YPL031C, strain PHO85, hits give low values
[63] = locus YPL153C, strain RAD53, hits give low values
[64] = locus YPL204W, strain HRR25, hits give low values
[65] = locus YPL209C, strain IPL1, hits give low values
[66] = locus YPL256C, strain CLN2, hits give low values
[67] = locus YPR025C, strain CCL1, hits give low values
[68] = locus YPR106W, strain ISR1, hits give low values
[69] = locus YPR111W, strain DBF20, hits give low values
[70] = strain NNK1, hits give low values
[71] = strain TSCII, hits give low values
[72] = locus YGR078C, strain PAC10, hits give low values
[73] = locus YNL322C, strain KRE1, hits give low values

Measured: normalized growth

COc1cc(N=Cc2cc(Cl)cc(Cl)c2OS(=O)(=O)c2ccc(C)cc2)c(OC)cc1Cl
inactive: [1] 0.935 | [2] 0.948 | [3] 0.943 | [4] 0.944 | [5] 0.927 | [6] 0.957 | [7] 0.921 | [8] 0.951 | [9] 0.936 | [10] 0.942 | [11] 0.891 | [12] 0.958 | [13] 0.947 | [14] 0.946 | [15] 0.914 | [16] 0.896 | [17] 0.929 | [18] 0.926 | [19] 0.932 | [20] 0.952 | [21] 0.955 | [22] 0.919 | [23] 0.918 | [24] 0.917 | [25] 0.849 | [27] 0.794 | [28] 0.829 | [29] 0.846 | [30] 0.949 | [31] 0.903 | [32] 0.884 | [33] 0.928 | [34] 0.963 | [35] 0.943 | [36] 0.805 | [37] 0.939 | [38] 0.897 | [39] 0.902 | [40] 0.946 | [41] 0.991 | [43] 0.906 | [44] 0.911 | [45] 0.902 | [46] 0.934 | [47] 0.923 | [48] 0.922 | [49] 0.955 | [50] 0.903 | [51] 0.95 | [52] 0.941 | [53] 0.952 | [54] 0.92 | [55] 0.921 | [56] 0.94 | [57] 0.881 | [58] 0.945 | [59] 0.924 | [60] 0.845 | [61] 0.958 | [62] 0.926 | [63] 0.911 | [64] 0.906 | [65] 0.947 | [67] 0.948 | [68] 0.942 | [69] 0.901 | [70] 0.943 | [71] 0.935
active: [26] 0.651 | [42] 0.85 | [66] 0.86

COc1cc(N=Cc2cc(Cl)cc(Cl)c2OC(=O)c2cc(OC)c(OC)c(OC)c2)c(OC)cc1Cl
active: [11] 0.369 | [15] 0.31 | [16] 0.212 | [17] 0.398 | [21] 0.34 | [23] 0.381 | [24] 0.235 | [25] 0.183 | [26] 0.145 | [27] 0.161 | [28] 0.176 | [29] 0.202 | [31] 0.177 | [33] 0.32 | [35] 0.463 | [36] 0.148 | [37] 0.458 | [38] 0.392 | [39] 0.346 | [41] 0.345 | [42] 0.243 | [43] 0.354 | [44] 0.244 | [45] 0.317 | [47] 0.421 | [50] 0.335 | [52] 0.235 | [55] 0.238 | [57] 0.273 | [58] 0.346 | [59] 0.307 | [60] 0.207 | [62] 0.292 | [63] 0.279 | [64] 0.312 | [66] 0.215
inactive: [1] 0.965 | [2] 0.977 | [3] 0.969 | [4] 0.974 | [5] 0.968 | [6] 0.981 | [7] 0.959 | [8] 0.962 | [9] 0.945 | [10] 0.966 | [12] 0.989 | [13] 0.98 | [14] 0.947 | [18] 0.956 | [19] 0.971 | [20] 0.975 | [22] 0.962 | [30] 0.977 | [32] 0.937 | [34] 0.987 | [40] 0.972 | [46] 0.963 | [48] 0.954 | [49] 0.982 | [51] 0.98 | [53] 0.977 | [54] 0.958 | [56] 0.969 | [61] 0.981 | [65] 0.977 | [67] 0.974 | [68] 0.962 | [69] 0.943 | [70] 0.98 | [71] 0.96

COC(=O)c1ccc([N+](=O)[O-])cc1Cl
inactive: locus YAL013W, strain DEP1, hits give low values 0.991 | locus YBR229C, strain ROT2, hits give low values 0.998 | locus YCL061C, strain MRC1, hits give low values 1 | [8] 0.989 | locus YDL134C, strain PPH21, hits give low values 0.983 | locus YDR150W, strain NUM1, hits give low values 0.923 | locus YEL061C, strain CIN8, hits give low values 0.988 | [72] 0.993 | [26] 0.989 | locus YHR087W, strain rtc3, hits give low values 1.01 | locus YJL187C, strain SWE1, hits give low values 0.991 | locus YJR043C, strain POL32, hits give low values 1.02 | locus YJR075W, strain HOC1, hits give low values 0.996 | locus YLR039C, strain RIC1, hits give low values 0.983 | locus YLR058C, strain SHM2 (second series), hits give low values 0.983 | locus YLR085C, strain ARP6, hits give low values 0.881 | locus YLR262C, strain YPT6, hits give low values 1 | locus YML094W, strain GIM5, hits give low values 0.964 | locus YMR219W, strain ESC1, hits give low values 0.992 | locus YMR263W, strain SAP30, hits give low values 0.992 | locus YMR307W, strain GAS1, hits give low values 1.05 | locus YNL128W, strain TEP1, hits give low values 0.985 | locus YNL153C, strain GIM3, hits give low values 1.01 | locus YNL298W, strain CLA4 (second series), hits give low values 0.97 | [73] 1 | locus YNR030W, strain Alg12, hits give low values 1.01 | locus YOL006C, strain TOP1, hits give low values 0.756 | locus YPL055C, strain LGE1, hits give low values 0.95 | locus YPL241C, strain CIN2, hits give low values 0.992 | locus YPR135W, strain CTF4, hits give low values 1.03

CCN(CC)CCCCCCCCOC(=O)c1cc(OC)c(OC)c(OC)c1
inactive: locus YAL040C, strain CLN3, hits give low values 1.01 | locus YDR363W, strain ESC2, hits give low values 1.01 | locus YER002W, strain NOP16, hits give low values 0.999 | [72] 1.01 | locus YNL175C, strain NOP13, hits give low values 1.01 | locus YNL197C, strain WHI3, hits give low values 1.02 | locus YNL224C, strain SQS1, hits give low values 0.985 | [73] 0.992 | locus YOR083W, strain WHI5 (second series), hits give low values 1.03
